Hit rate of the full screen: of about 260,000 compounds, about 1,500 (0.58%) were called active. Inconclusive results (about 5%) are left out.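 How the source made its calls: active means inhibition above a set limit at one or more doses, reproduced on every date tested; inconclusive means results disagree between test dates, or hit never tested in dose response; inactive means the rest.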 A selection follows. Entries with a potency or affinity are not part of this list.
Target: Virion infectivity factor (Human immunodeficiency virus type 1 group M subtype B (isolate BH10)) + Virion infectivity factor (Human immunodeficiency virus type 1 group M subtype B (isolate BRU/LAI)) + Virion infectivity factor (Human immunodeficiency virus type 1 group M subtype B (isolate PCV12)) + Virion infectivity factor (Human immunodeficiency virus type 1 group M subtype B (isolate HXB2)) + DNA dC->dU-editing enzyme APOBEC-3G (Homo sapiens) (UniProt P69720+P69721+P69722+P69723+Q9HC16)
Experiment: HIV-1 Vif–A3G interaction blockers – biochemical, TR-FRET, GST-Vif 1-94, biotin-A3G peptide, dose response retest, primary screen (AID 1117319);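 further: Vif residues 1-94 fused to GST binding biotinylated APOBEC3G peptide 110-148; 0% = full assay without inhibitor and 100% = GST in place of GST-Vif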
Details: TR-FRET GST-Vif / biotin-A3G peptide binding; stronger effect = higher value

| Compound | inhibition |
| --- | --- |
| O=C(COC(=O)CCC(=O)N1CCOCC1)Nc1ccc(Br)cc1Br | 3.75% (inactive) |
| O=C(C1CCCN1S(=O)(=O)c1ccc(Cl)cc1)N1CCCCC1 (centres undefined) | -2.58% (inactive) |
| Nc1ccc(N2CCN(c3ccc(Cl)c(Cl)c3)CC2)cc1 | 22.2% (inactive) |
| O=C(O)c1ccc(N2CCCCC2)cc1 | 8.04% (inactive) |
| O=Cc1ccc(N2CCCCC2)cc1 | -6% (inactive) |
| CN1CCN(c2ccc(C(=O)c3ccc(F)cc3)cc2)CC1 | -7.54% (inactive) |
| CCn1c(SCC(=O)NC2CC2)nnc1-c1ccccc1 | -1.91% (inactive) |
| COc1ccc(CNC(=O)c2ccccc2NS(C)(=O)=O)cc1 | 1.78% (inactive) |
| C=C(C)CNC(=S)NNC(=O)c1ccncc1 | -3.17% (inactive) |
| Cc1cc(C)c(S(=O)(=O)NCCc2ccncc2)c(C)c1 | -0.3% (inactive) |
| CC(NC(N)=O)C(=O)Nc1ccc(Cl)c(S(=O)(=O)Nc2ccc(Br)cc2)c1 (centres undefined) | 10.3% (inactive) |
| CCOc1ccc(S(=O)(=O)n2ccc(C)n2)cc1 | -9.61% (inactive) |
| CCOc1ccc(NCCC#N)cc1 | -2.11% (inactive) |
| CCOc1ccc(NC(=O)NC2CCOC(C)(C)C2)cc1 (centres undefined) | 22% (inactive) |
| Cc1ccc(C)c(NC(=O)CSc2nc3c(c(=O)n2C)SC(C)C3)c1 (centres undefined) | 8.15% (inactive) |
| Cc1cc(C)c(NC(=O)CSc2nc3c(c(=O)n2C)SC(C)C3)c(C)c1 (centres undefined) | 3.57% (inactive) |
| CCC(C)N(NC(C)=O)c1nc(Cl)nc(NC(C)(C)C)n1 (centres undefined) | 7.21% (inactive) |
| COc1ccc(/C=N/NC(=O)CN(C2=NS(=O)(=O)c3ccccc32)c2ccccc2)cc1 | 22.5% (inactive) |
| CCOC(=O)C1(Cc2cccc(OC)c2)CCN(Cc2ccc(C)s2)CC1 | 11.4% (inactive) |
| Cc1ccc(O)c(Cc2cc(C)cc(Cc3cc(C)ccc3O)c2O)c1 | -3.64% (inactive) |
| Cc1cc(C(C)(C)C)c(O)c(C(C)(C)C)c1 | 17.9% (inactive) |
| COc1ccc(OC)c(-c2[nH]nc3c2C(c2ccco2)C(C#N)=C(N)O3)c1 (centres undefined) | 17.4% (inactive) |
| CC(=O)Nc1ccc(S(=O)(=O)Nc2nc3ccc([N+](=O)[O-])cc3s2)cc1 | 0.77% (inactive) |
| O=C(Nc1cccc(S(=O)(=O)NC2=NCCC2)c1)c1cc(-c2ccco2)nc2ccccc12 | -0.28% (inactive) |
| O=C(Nc1cccc(S(=O)(=O)NC2=NCCC2)c1)c1cc(-c2ccccn2)nc2ccccc12 | -2.06% (inactive) |
| O=C(NCC1CCCO1)c1cc(-c2ccncc2)nc2ccccc12 (centres undefined) | -2.45% (inactive) |
| COc1ccc(-c2cc(C(=O)NCC3CCCO3)c3ccccc3n2)cc1 (centres undefined) | -7.4% (inactive) |
| O=C(NNC(=O)c1cc(-c2ccco2)nc2ccccc12)c1ccccc1 | 14% (inactive) |
| O=C(NC1CC1)c1cc(-c2ccccn2)nc2ccccc12 | -3.96% (inactive) |

Reference: PubChem BioAssay AID1117319 (Southern Research Institute, 2015)
